Structures are written as SMILES. Compounds without any hit were thinned out: in the full panel of roughly 83,000, 20% have a hit.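 Results are percent growth after 48 hours of single-concentration exposure. 100 means growth as in untreated cells, lower positive values show inhibition; negative values down to -100 show cell death.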 Calls of active or inactive are those of the source. Rule for the calls: active = growth percent below 10; inactive = the rest.

In the first experiment the test system is HCT-15 colon. The experiment is described as follows: NCI-60 one-dose screen, 48 h (100 = growth as untreated, 0 = no growth, -100 = all killed). The following applies: 10 µM unless noted.
Take `O=C1c2cc3c(cc2-c2c1c1ccc(F)cc1c(=O)n2C[C@H](O)[C@H](O)[C@H](O)CO)OCO3`: the growth is 0.724% (active).

`O=C(CCl)Oc1ccc(-c2ccccc2)c(Br)c1`: the growth was 110% (inactive).

Turning to `CCCCCCN(CCCCCC)C(=N)c1ccnc2ccccc12`, the growth is 65.9% (inactive).

In the case of `Cc1cc(N2CCCCCC2)nc(NC2CCCC(Nc3ccnc4cc(Cl)ccc34)C2)n1` (stereo not drawn), the growth was -87.4% (active).

Another experiment relates to HT29 colon. Described as above. Particulars: 10 µM unless noted.
With `Cn1ccnc1C(=O)/C=C/c1ccc(CC(=O)Nc2ccccc2)cc1`, the growth is 5.1% (active).

For `Cc1ccc2oc(=O)cc(C3c4ccc([nH]4)C(c4cc(=O)oc5ccc(C)cc45)c4ccc([nH]4)C(c4cc(=O)oc5ccc(C)cc45)c4ccc([nH]4)C(c4cc(=O)oc5ccc(C)cc45)c4ccc3[nH]4)c2c1` (stereo not drawn), the growth is -75.7% (active).

As for `CC(C)(C)CC(C)(C)c1ccc(OCCOCC[N+](C)(C)Cc2ccccc2)cc1`, the growth was -50.5% (active).

For the compound `CN1CCN(CCCOc2cccc3nc(Nc4cc(Cl)cc(Cl)c4)ccc23)CC1`, the growth was -80.1% (active).

Consider `CC(C)C[C@@H](NC(=O)[C@@H](Cc1ccccc1)NC(=O)c1cnccn1)B1Oc2ccc(C[C@H](NC(=O)[C@H](Cc3ccc4c(c3)OB([C@@H](CC(C)C)NC(=O)[C@@H](Cc3ccccc3)NC(=O)c3cnccn3)O4)NC(=O)[C@@H](N)CC3CCC4OB([C@@H](CC(C)C)NC(=O)[C@@H](CC5CCCCC5)NC(=O)C5CNCCN5)OC4C3)C(=O)NCCCC[C@@H]3NC(=O)[C@@H](Cc4ccccc4)NC(=O)[C@H](CC(=O)O)NC(=O)CNC(=O)[C@H](CCCNC(=N)N)NC3=O)cc2O1` (stereo partly drawn), for which the growth was -61.9% (active).

As for `CCN(CC)c1ccc(/C=N\NC(=O)/C=C/C=C/c2ccc3c(c2)OCO3)c(O)c1`, the growth is 67.8% (inactive).

With `O=S(=O)(Nc1ccc(NS(=O)(=O)c2ccccc2)c(Cl)c1)c1ccccc1`, the growth was 107% (inactive).

For `COc1ccc(/C=C/c2nc3ccccc3nc2/C=C/c2ccc(OC)cc2)cc1`, the growth is 95.1% (inactive).

In the case of `COc1ccc(/C=C/C(=O)c2cc(O)ccc2O)cc1`, the growth was 102% (inactive).

Regarding `O=CNc1ccc2c(c1)Cc1cccc(NC=O)c1-2`, the growth is 96.2% (inactive).

Take `FC(F)(F)c1[nH]ncc1-c1nc2ccc3n[nH]c(C#Cc4cccnc4)c3c2c2c1CCCC2`: the growth was 32.5% (inactive).

In the case of `CCOc1cc2ncc(C#N)c(Nc3ccc(OCc4cccc(F)c4)c(Cl)c3)c2cc1NC(=O)CCCCC1CCSS1` (stereo not drawn), the growth was 86.8% (inactive).

Regarding `O=C(COc1ccc(-c2nc3cc(Cl)c(Cl)cc3[nH]2)cc1)N=Nc1c(O)[nH]c2ccccc12`, the growth was 4.49% (active).

For `Nc1n[nH]c2cc(F)c([C@@H]3Nc4ccc5[nH]ncc5c4[C@H]4C5CCC(C5)[C@@H]34)cc12` (stereo partly drawn), the growth is 3.7% (active).

Turning to `C#CC(F)(F)[C@]1(O)CC[C@H]2[C@@H]3CCC4=CC(=O)CCC4=C3[C@@H](c3ccc(C(C)=O)cc3)C[C@@]21C`, the growth was 1.5% (active).

Take `CCCOc1cc2ccccc2cc1C(=O)Nc1nc(N)c2c(ccc3nccc32)[nH]1`: the growth was -63.3% (active).

For the compound `CCc1nc(N)nc(N)c1C#CC(C)c1cc(-c2ccnc(C)c2)c2oc(C)nc2c1` (stereo not drawn), the growth was 6.46% (active).

For the compound `Clc1ccc2c(NCCCCNc3nc(N4CCCCC4)nc4ccccc34)ccnc2c1`, the growth was -14.2% (active).

With `O=c1ccccc(-c2ccc(-c3ccco3)cc2)c1O`, the growth is 24.9% (inactive).

Consider `CCOC(=O)c1c(C)oc2ncnc(N3CCN(C(=S)Nc4ccccc4)CC3)c12`, for which the growth is 102% (inactive).

As for `CCN1CCN(c2nc(NCCNc3ccnc4cc(Cl)ccc34)c3ccccc3n2)CC1`, the growth was -14.1% (active).

`COc1ccc(-c2n[nH]nc2-c2csc3ccccc23)cc1OC`: the growth is 8.59% (active).

Take `COc1ccc(O)c(N=Nc2nccs2)c1`: the growth was 79.7% (inactive).

For the compound `O=C(Oc1cccnc1)c1ccsc1Nc1ccnc(C(F)(F)F)c1`, the growth was 4.26% (active).

For `Oc1ccccc1-c1nnc(CNc2ccc(Cl)cc2)o1`, the growth is 39.7% (inactive).

Regarding `NC1=C(Cl)C(=O)c2ccc(S(N)(=O)=O)cc2C1=O`, the growth was -50.3% (active).

For the compound `CCOc1cc2ncc(C#N)c(Nc3ccc(F)c(Cl)c3)c2cc1NC(=O)CC1CCSS1` (stereo not drawn), the growth was -72.5% (active).

On to `Clc1ccc2c(NCCCCNc3nc(N4CCOCC4)nc4ccccc34)ccnc2c1`, for which the growth is -26.4% (active).

Turning to `Cc1ccc(-c2onc3c(=O)[nH]nc(-c4ccccc4)c23)cc1`, the growth is -3.08% (active).

Regarding `CN(Cc1cc(Cl)cc(Cl)c1O)Cc1cc(Cl)cc(Cl)c1O`, the growth is 94.1% (inactive).

Turning to `CCN1CCN(c2nc(NCCCNc3ccnc4cc(Cl)ccc34)c3ccccc3n2)CC1`, the growth is -16% (active).

As for `CSc1ccc(-c2ccccc(=O)c2O)cc1`, the growth was 25.7% (inactive).

Regarding `Clc1ccc2c(NCCCNc3nc(-n4ccnc4)nc4ccccc34)ccnc2c1`, the growth was 75.1% (inactive).

On to `CC1CCNC(C)C1` (stereo not drawn), for which the growth was 110% (inactive).

Regarding `COc1ccc(NC(=O)c2ccc(/C=C/C(=O)c3ncc[nH]3)cc2)cc1`, the growth was 3.59% (active).

Regarding `O=C1c2cc3c(cc2-c2c1c1ccc(F)cc1c(=O)n2C[C@H](O)[C@H](O)[C@H](O)CO)OCO3`, the growth is -4.15% (active).

On to `O=C(CCl)Oc1ccc(-c2ccccc2)c(Br)c1`, for which the growth is 109% (inactive).

With `CCCCCCN(CCCCCC)C(=N)c1ccnc2ccccc12`, the growth is 8.96% (active).

On to `Cc1cc(N2CCCCCC2)nc(NC2CCCC(Nc3ccnc4cc(Cl)ccc34)C2)n1` (stereo not drawn), for which the growth was -82.9% (active).

The record behind these values is PubChem BioAssay (NCI).
